# Screens deposited in PubChem BioAssay by Broad Institute.
# EBV LMP1 NFkB: inhibitors of Epstein-Barr LMP1-induced NF-kappaB reporter; LMP1-induced NF-kappaB luciferase reporter cells, luminescence; inhibition, % at 12.5 µM; hit rate 0.69% among 350,000; AID 504558; in the data active = inhibition above about 41%; inconclusive = no clear call, values can overlap the other calls
# esBAF inh: blocks esBAF chromatin remodeling in mouse ES cells. Bmi1-luciferase knock-in reporter, 24 h; 100% = twice the neutral-well signal. hit rate 2% among 350,000. reporter increase, % at 12.5 µM; in the data active = activation above about 40%; inconclusive = no clear call, values can overlap the other calls;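 note: a rise in the Bmi1 reporter signal indicates esBAF inhibition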
# Statin myotox sup: protects C2C12 myotubes from simvastatin toxicity. ATP luminescence, 48 h; scaled: DMSO 0, geranylgeraniol control 100. rescue of ATP level, % at 7.49 µM. hit rate 0.78% among 330,000. AID 602340;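 active = mean ATP rescue above about 67%, or every replicate alone reaching that limit, limit read from the data, passing the limit was not always enough; inconclusive = no clear call, values can overlap the other calls; inactive = mean under the limit and some replicate under it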;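 note: myotubes were challenged with 10 µM simvastatin during compound exposure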
# Wnt bcat act: Wnt/beta-catenin pathway activation. Wnt/beta-catenin reporter cell assay, activator, plate reader. activation, % at 9.35 µM. hit rate 1.2% among 300,000; in the data active = activation above about 30%, passing the limit was not always enough; inconclusive = no clear call, values can overlap the other calls
# MITF TRPM1 HTS: increases MITF-driven TRPM1 promoter luciferase signal | SK-MEL-5 TRPM1-promoter luciferase, 24 h; % of positive control, neutral wells = 0 | activation, % at 12.5 µM | hit rate 0.75% among 300,000 | AID 588334;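 active = mean activation of at least 80% with every replicate also reaching 80%; inconclusive = mean reaches 80% but some replicate falls short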
# MITF TRPM1 inh: inhibitors of MITF-driven TRPM1 promoter in melanoma cells; SK-MEL-5 TRPM1 promoter luciferase, 24 h; inhibition, % at 12.5 µM; hit rate 0.83% among 330,000;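 active = mean inhibition across replicates of 60% or more, whatever share of single replicates reaches that level; inconclusive = some that reach 60%, reason not given; inactive = mean inhibition across replicates below 60%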
# A number is an active result; - = inactive; ? = inconclusive; . = not tested or not shown. Rows were chosen to be rich in hits. Some 4% of all compounds tested hit in one or more screens of this group.
SMILES,EBV LMP1 NFkB,esBAF inh,Statin myotox sup,Wnt bcat act,MITF TRPM1 HTS,MITF TRPM1 inh
CN(Cc1ccco1)c1ncnc2ccc(-c3ccc4c(c3)OCO4)cc12,-,-,-,-,-,-
O=C1CCCC2=C1C(c1ccc(Cl)cc1)n1c(s/c(=C\c3ccc4ccncc4c3)c1=O)=N2 (stereo not given),-,.,.,36,-,-
Cc1ccc(OCCn2c(=O)n(C)c3ccccc32)cc1,-,85,-,-,-,-
CCN(CC)c1ccc(NC(=O)CCCOc2cccc(C)c2)cc1,-,-,-,-,-,-
N#CCCN(Cc1cccnc1)C(=O)Nc1ccccc1,-,-,-,-,-,-
CN(CCNC(=O)CCNC(=O)Cn1ccc2ccccc2c1=O)Cc1ccccc1,-,-,-,.,-,-
C[C@H](CO)N1C[C@H](C)[C@@H](CN(C)CC2CCCCC2)Oc2ccc(NC(=O)Nc3cccc4ccccc34)cc2C1=O,.,-,96,.,.,.
O=C1Cc2ccccc2Sc2ccccc21,-,-,-,.,-,-
C[C@@H]1CN([C@H](C)CO)C(=O)c2cc(NC(=O)Cc3cn(C)c4ccccc34)ccc2O[C@@H]1CN(C)Cc1ccc(C(=O)Nc2ccccc2N)cc1,.,-,?,.,.,.
COc1ccc(/C(N)=N/OC(=O)c2cccc([N+](=O)[O-])c2C)cc1OC,-,.,.,.,-,-
Cc1cnc(NC(=O)c2nn(C)cc2[N+](=O)[O-])s1,-,.,.,-,-,?
CC(=O)c1c(C)nc(-c2ccccc2)nc1NC(=O)C(C)C,-,-,-,.,-,-
CCOC(=O)CN(C(=O)CSc1nnc(-c2ccncc2)n1CCCN(C)C)c1ccccc1,-,.,.,36,.,-
O=S(=O)(Nc1cccc2ncccc12)c1cccs1,-,-,-,.,.,84.2
N#C[C@@H]1[C@@H](c2ccc(C#CC3CC3)cc2)[C@H](CO)N1C(=O)Cc1ccccn1,.,-,-,.,.,.
COc1ccc(-c2ccc3oc(-c4ccsc4)cc3c2)cc1,-,64,-,-,-,-
CCCc1ccc2oc(C(=O)N3CCC(O)CC3)c(C)c2c1,-,?,-,-,-,-
CN(C)C1N(C(=O)c2ccccc2)N=C2c3ccccc3S(=O)(=O)N21 (stereo not given),-,-,-,-,-,-
Cn1c(/C(C#N)=C(\O)c2ccc([N+](=O)[O-])s2)nc2ccccc21,-,-,-,-,-,-
CO[C@H](CN(C)S(=O)(=O)c1cn(C)cn1)[C@H](C)CN(C(=O)Nc1ccc(C(F)(F)F)cc1)[C@@H](C)CO,.,-,-,.,.,.
C[C@@H]1CCCCO[C@@H](CN(C)C(=O)CCC(F)(F)F)[C@@H](C)CN([C@@H](C)CO)C(=O)c2cc(NC(=O)C3CCCCC3)ccc2O1,.,-,.,.,.,.
COC(=O)c1ccc(/C=C2/SC(=S)N(CCC(=O)N3CCOCC3)C2=O)cc1,-,-,71.2,-,-,-
CCOC(=O)c1sc(=S)n(-c2ccc(Cl)cc2)c1SC,-,-,105,-,-,-
c1ccc(CN2CCOCC2)nc1,-,.,.,-,-,-
COc1ccc(Oc2nccc(-c3ccccc3)c2C#N)cc1,-,55,-,.,-,-
SMILES,EBV LMP1 NFkB,esBAF inh,Statin myotox sup,Wnt bcat act,MITF TRPM1 HTS,MITF TRPM1 inh
O=C(N[C@@H]1C=C[C@H](CC(=O)N2CCCCC2)O[C@H]1CO)c1ccccn1,.,-,-,.,.,.
Cc1cccc(CC(=O)NCCS(=O)(=O)N2CCN(c3ccccc3)CC2)c1,-,-,-,.,.,.
O=C(CCc1nc(-c2ccccc2)no1)Nc1cccnc1,-,-,-,-,-,-
Cc1cc(NC(=O)Cc2ccccc2)no1,-,.,.,.,-,-
Cc1cc(Cl)cc(Br)c1OCCNCC(C)O (stereo not given),-,-,-,.,-,-
CC1CCN(c2ccc3c(c2)S(=O)(=O)c2cccc(C(=O)NCc4ccc(F)cc4)c2C3=O)CC1,-,70,-,-,.,.
COc1ccc(O)c(/C=N/NC(=O)c2cccc(N3CCCC3=O)c2)c1,-,-,-,-,-,-
Fc1cccc(Cl)c1Cn1nnc(-c2ccc(N3CCOCC3)cc2)n1,-,-,99.2,-,-,-
CC(C)C(=O)Nc1ccc2c(c1)C(=O)N(C)[C@H]1CC[C@H](CC(=O)Nc3cccc(Cl)c3)O[C@@H]1CO2,.,-,-,.,.,.
COc1cc([N+](=O)[O-])ccc1-c1ccc(/C=C2\C(=O)ON=C2c2ccccc2)o1,-,.,.,-,-,89.6
COc1ccc(NC(=O)CCC(=O)Nc2ccc3nc(N4CCOCC4)cc(C)c3c2)c(OC)c1,-,42,-,-,-,-
Nc1ccc(-c2nnc(-c3ccc(N)cc3)o2)cc1,-,-,-,35,99,-
c1ccc(CSc2nnc(-c3ccccn3)n2-c2ccccc2)cc1,-,-,106.8,-,.,-
COc1ccc(/C=C(\NC(=O)c2ccc(Cl)cc2)C(=O)NCc2cccnc2)cc1OC,-,-,-,-,.,.
CCOC(=O)N1CCN(C(=O)c2ccc3oc(CCCc4ccccc4)nc3c2)CC1,-,81,-,34,-,-
Cc1[nH]c2ccccc2c1C(=O)/C=C\c1ccccc1Cl,-,.,.,.,-,-
O=C(C[C@@H]1CC[C@@H]2[C@H](COC[C@H](O)CN2C(=O)c2cc(Cl)cc(Cl)c2)O1)N1CCc2ccccc2C1,.,-,91,.,.,.
O=S(=O)(NN=C1CCCCC1)c1ccccc1,-,-,115,-,-,-
C/C(=C\c1ccccc1)C(=O)Nc1cc(C)on1,-,56,-,-,?,-
O=C(N/N=C(/CC(=O)c1cccs1)C(F)(F)F)c1ccc(O)cc1,49.4,.,.,.,-,-
Fc1ccc(SCCc2ccccn2)cc1,-,-,-,-,-,-
COc1cccc(-c2noc(CCC(=O)Nc3cccnc3)n2)c1,-,52,-,.,-,-
Cc1cc(=O)[nH]c(SCC(=O)NC2CCCCCC2)n1,-,.,72,-,-,-
CC12CCC(C(=O)Nc3nc4ccc(Br)cc4s3)(OC1=O)C2(C)C (stereo not given),-,.,.,53,-,-
O=C(CSc1ccccc1)Nc1ccc2c(c1)OCO2,-,44,-,-,89,-
SMILES,EBV LMP1 NFkB,esBAF inh,Statin myotox sup,Wnt bcat act,MITF TRPM1 HTS,MITF TRPM1 inh
O=C(Cc1ccccc1)Nc1cc2c(cc1Cl)OCCCO2,-,64,-,-,94,-
COc1ccc(/C=C/C(=O)Oc2ccc(/C=N/NC(=O)COc3c(C)cccc3C)cc2)cc1,-,-,-,.,-,-
O=C(NC1CCCCC1)C(c1ccc(F)cc1)N(CCc1ccccc1)C(=O)CN1C(=O)c2ccccc2S1(=O)=O (stereo not given),-,-,-,-,-,64.2
Cc1ccc(S(=O)(=O)Nc2ccc3c(c2)C(=O)N(C)[C@@H]2CC[C@@H](CC(=O)NCCc4ccncc4)O[C@@H]2CO3)cc1,.,-,-,.,.,.
C[C@H](CO)N1C[C@H](C)[C@@H](CN(C)CC2CCCCC2)Oc2ccc(NC(=O)Cc3cn(C)c4ccccc34)cc2C1=O,.,-,-,.,.,.
Oc1c(CN2CCCCC2)ccc2cccnc12,-,-,-,-,-,77.2
CCOCCCNC(=O)CN1CCN(c2ccc(F)cc2)CC1,-,-,-,-,-,-
Cc1ccc(C(=O)O/N=C(\N)c2ccccn2)cc1C,55.8,-,-,-,-,-
Cc1ccc([N+](=O)[O-])cc1NC(=S)NC(=O)c1ccco1,-,-,-,.,-,-
